For the assay, the system named is lanierone-responsive B-neuron OSN class (ItypOR36). Nature of the assay: net action potential response of lanierone B-neuron (blank-subtracted) (spikes/s (Hz)); higher = stronger excitation. The settings on record: 10 µg on filter paper, neuron: B neuron (small spike amplitude). As for the experimental part: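 Single sensillum recordings from antennal olfactory sensilla of live adult Ips typographus. Each compound was 10 µg in paraffin oil, delivered as a 0.5 s puff. Net response = spikes in the first 0.5 s of response minus the 0.5 s pre-stimulus count, doubled to give Hz, with blank response subtracted. Values are for the small-spike lanierone-responsive B-neuron (putatively expressing ItypOR36), recorded in sensilla co-housing the A-neuron class; N = 1-4, averaged.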

[1] abbreviates: co-localized A-neuron class: (4S)-cis-verbenol.
Where [2] appears, read: co-localized A-neuron class: (5S,7S)-trans-conophthorin.
The mark [3] stands for this setting: co-localized A-neuron class: (+)-isopinocamphone.
The mark [4] stands for this setting: co-localized A-neuron class: (+)-trans-4-thujanol.
[5] abbreviates: co-localized A-neuron class: ipsdienol.
Setting [6] is: co-localized A-neuron class: myrcene.
[7] abbreviates: co-localized A-neuron class: p-cymene.

± gives the standard deviation of the averaged measurements.

In the case of `CC(=O)OCCc1ccccc1` [2-Phenethyl acetate], the “net action potential response” value by setting is: under setting [1], 5.33 ± 13; under setting [2], -0.667 ± 3.1; under setting [3], -1.33 ± 3.1; under setting [4], 0.5 ± 4.1; under setting [5], -6.67 ± 7; under setting [6], -6. Also, the “net action potential response” value under setting [7] is -5.33 ± 2.3.

For the compound `CCC/C=C\CO`, the “net action potential response” value under setting [1] amounted to 2 ± 11; the “net action potential response” value under setting [2] was 2 ± 5.3; the “net action potential response” value under setting [3] is -7.33 ± 4.6; the “net action potential response” value under setting [4] is 2 ± 3.6; the “net action potential response” value under setting [5] is 0.667 ± 3.1; the “net action potential response” value under setting [6] stood at 6. Further, under setting [7], the “net action potential response” value was 2.67 ± 4.2.

In the case of `CC(C)CCO` [3-Methyl-1-butanol], the “net action potential response” value under setting [1] was 3.33 ± 2.3; the “net action potential response” value under setting [2] is 0.667 ± 6.1; the “net action potential response” value under setting [3] stood at 1.33 ± 11; the “net action potential response” value under setting [4] is -4 ± 2.3; the “net action potential response” value under setting [5] was -4.67 ± 6.4; the “net action potential response” value under setting [6] was -6. Also, the “net action potential response” value under setting [7] was -0.667 ± 2.3.

In the case of `CC1(C)C2CC=C(CO)C1C2` (racemic) [(±)-Myrtenol], the “net action potential response” value is -0.667 ± 3.1 under setting [1]; 2.5 ± 6 under setting [2]; -1.33 ± 3.1 under setting [3]; 0 ± 2.3 under setting [4]; -2 ± 14 under setting [5]; -6 under setting [6]. For the same compound, the “net action potential response” value under setting [7] was determined as 0 ± 2.

As for `C=CC(O)CCCCC` (racemic) [(±)-1-Octen-3-ol], the “net action potential response” value by setting is: under setting [1], -6.67 ± 5; under setting [2], -0.5 ± 2.5; under setting [3], -2 ± 4; under setting [4], 0 ± 1.6; under setting [5], -3.33 ± 1.1; under setting [6], 4. Besides, the “net action potential response” value under setting [7] worked out at 0.667 ± 3.1.

Consider `C=C(C)C1CC=C(C)C(=O)C1` (racemic) [(±)-Carvone], for which the “net action potential response” value reads like this: under setting [1], -1.33 ± 5; under setting [2], 1.5 ± 2.5; under setting [3], 2.67 ± 2.3; under setting [4], 1 ± 2.6; under setting [5], -4.67 ± 2.3; under setting [6], 6. In addition, the “net action potential response” value under setting [7] came to 0 ± 5.3.

The values are drawn from the supplement of paper PMC11577813, “Eurasian spruce bark beetle detects lanierone using a highly expressed specialist odorant receptor, present in several functional sensillum types” (BMC Biology, 2024).
